Hit rate of the full screen: of about 410,000 compounds, about 3,100 (0.76%) were called active. Where a call stands in place of a potency, no number is given. Calls follow the shape of the dose curve; as a rule, active = well fitted cell-killing curve with a large enough effect; inactive = no such curve, though single readings can be large or run the other way. This excerpt belongs to a sample that is enriched for actives.
Potency is read from the fitted curve at half-maximal effect.

The assay in a line: qHTS for Inhibitors of TGF-b: Cytotox Counterscreen. Conditions: HepG2 CAGA-GFP viability, ATP luminescence, 18 h; series mostly up to 46.1 µM. A digest of the protocol:
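CellTiter-Glo luminescence gave cytotoxicity after 18 hours at 37 degrees C. The cells were HepG2 CAGA-GFP in 1% FBS DMEM, stimulated with 500 pg/mL TGF-beta after compound addition. %Activity was normalised to no-cell wells (complete cell-killing) and DMSO (no toxicity), and curves were fitted and classified.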
A general note: Quantitative high-throughput screening tests each substance at several concentrations.
On to `O=C1C[C@H]2C=CCc3cccc(c32)CN1Cc1ccccc1`, for which the Potency entry is “inactive”.

As to `NC(=O)C1CCN(C(=O)c2cccc(NC(=O)c3nsc4ccccc34)c2)CC1`, the Potency result was “inactive”.

Regarding `Cc1ccc2c(c1)N(C(=O)Nc1ccc(Br)cc1F)CCO2`, the Potency result was “inactive”.

With `Cc1oc2ccc(O)c(CN3CCCCC3)c2c1C(=O)Nc1cccc(C(F)(F)F)c1`, the Potency entry is “inactive”.

In the case of `COC(=O)c1ccc(-c2nc3cc(NC(C)=O)ccc3o2)cc1`, the Potency entry is “inactive”.

For the compound `Cc1nnc(N2CCC(C(=O)Nc3ccc(F)cc3)CC2)c2nn(-c3ccc(Cl)cc3)c(C)c12`, the Potency is 11.2 µM (active).

Take `OC(Cc1ccc2ccccc2n1)c1ccc(Cl)c(Cl)c1` (centres undefined): the Potency result is “inactive”.

Take `O=C(NC1CCCCC1)C1CCC(CNS(=O)(=O)c2ccccc2)CC1` (centres undefined): the Potency result was “inactive”.

`O=C(C1CCC(Cn2c(=O)c3sccc3n(Cc3ccccc3F)c2=O)CC1)N1CCCCC1` (centres undefined): the Potency entry was “inactive”.

Turning to `COc1cc(-c2cc3n(C)c(C)c(CCC(=O)Nc4ccc(F)cc4)c(=O)n3n2)cc(OC)c1OC`, the Potency entry was “inactive”.

Regarding `O=C1NC(Nc2nc3ccccc3s2)(C(F)(F)F)C(=O)N1C1CCCCC1` (centres undefined), the Potency was 11.2 µM (active).

As to `COC(=O)CC1Oc2ccccc2-n2cc(-c3ccccc3)nc21` (centres undefined), the Potency entry was “inactive”.

For the compound `COc1ccc(N2C(=O)CS(=O)(=O)C23C(=O)N(Cc2ccc(C)cc2)c2ccccc23)cc1Cl` (centres undefined), the Potency result is “inactive”.

In the case of `CCCCCn1c(CCNC(=O)c2ccc(F)cc2)nc2ccccc21`, the Potency entry is “inactive”.

`CCOc1ccc(C(=O)/C=C/c2cn(CC(O)CN3CCCCCC3)c3ccccc23)cc1` (centres undefined): the Potency was 11.2 µM (active).

Turning to `Fc1ccc(-c2nc(Nc3cccc(Cl)c3)nc3c2COc2ccccc2-3)cc1`, the Potency result is “inactive”.

As to `COc1ccc(-c2cn3c(n2)sc2cc(C(=O)Nc4ccccc4F)ccc23)cc1`, the Potency entry is “inactive”.

For the compound `N#Cc1ccc[n+](CC(=O)c2ccc(F)cc2)c1`, the Potency result was “inactive”.

Regarding `Fc1ccc(-c2csc(-c3ccc(C4SCCS4)cc3)n2)cc1F`, the Potency result is “inactive”.

On to `COc1ccc(-c2nnc(SC(=O)N3c4ccccc4Sc4ccccc43)o2)cc1`, for which the Potency is 11.2 µM (active).

`CN(C)c1ccc(C=Nc2ccc(/C=C/c3ccnc4ccccc34)cc2)cc1`: the Potency result was “inactive”.

On to `CCOC(=O)c1c(-c2ccc(C)cc2C)csc1NC(=O)CSc1nnnn1C`, for which the Potency result was “inactive”.

For `CCN(CCCCOC(=O)c1ccc(OC)c(OC)c1)C(C)Cc1ccc(OC)cc1` (centres undefined), the Potency entry was “inactive”.

Consider `CCOc1n[nH]c(-c2ccccc2)n1`, for which the Potency entry is “inactive”.

On to `CCNC(=O)c1cnn(-c2ccccc2)c1-c1ccccc1`, for which the Potency result was “inactive”.

Turning to `CCN(CC(=O)Nc1c(F)cccc1F)C(=O)c1ccc(S(=O)(=O)N2CCCCC2)cc1`, the Potency entry was “inactive”.

Regarding `CCC1CCCCN1Cc1c(O)ccc2c(=O)c(Oc3ccccc3Cl)c(C(F)(F)F)oc12` (centres undefined), the Potency entry was “inactive”.

Turning to `CCOC(=O)[C@H]1[C@H]2COc3cc(OC)ccc3[C@@H]2N2C(=O)N(c3ccc(Br)cc3)C(=O)[C@@]12C`, the Potency result is “inactive”.

As to `Cc1cccc(CCNC(=O)c2ccc3c(c2)nc2n3CCC(C)C2)c1` (centres undefined), the Potency entry is “inactive”.

Regarding `C(=Nc1ccc(/C=C/c2ccnc3ccccc23)cc1)c1cc2c3c(c1)CCCN3CCC2`, the Potency result is “inactive”.

With `COC(=O)c1ccc(Cn2c(SCC(=O)N(C)c3ccccc3)nc3ccccc32)cc1`, the Potency entry was “inactive”.

Turning to `O=C(CN1CCOc2ccccc21)N1CCC(Cc2ccccc2)CC1`, the Potency entry is “inactive”.

Take `Cc1ccc2c(=O)cc(C(=O)Nc3sc4c(c3C(=O)NCc3cccnc3)CCCC4)oc2c1`: the Potency entry is “inactive”.

In the case of `CN(C)CCCN(C(=O)c1ccc(S(=O)(=O)N2CCCCCC2)cc1)c1nc2ccc(Br)cc2s1`, the Potency is 22.4 µM (active).

As for `COc1ccc(/C=C/c2ccnc3ccccc23)cc1OC`, the Potency result is “inactive”.

In the case of `COc1ccc(CS(=O)/C(Cl)=C(/Cl)C(=O)Nc2ccc(OC)nc2)cc1` (centres undefined), the Potency was 14.1 µM (active).

As to `COc1ccc(C(CCN2CCOCC2)c2c(OC)cc(OC)c3c2OC(=O)CC3c2ccc(OC)cc2)cc1` (centres undefined), the Potency result was “inactive”.

As for `COc1ccc(Cl)cc1NC(=O)CN(C)Cc1ccc(OC)c(OC)c1`, the Potency result is “inactive”.

On to `Cc1cccc(NC(=O)c2ccc([N+](=O)[O-])o2)c1`, for which the Potency is 22.4 µM (active).

In the case of `O=C(NCc1ccc(Cl)cc1)c1ccc2c(c1)nnn2C1CCCC1`, the Potency entry was “inactive”.

Take `COC(=O)c1ccc(-c2noc(CN(Cc3ccccn3)CC3CCCO3)n2)cc1` (centres undefined): the Potency result is “inactive”.

Turning to `Cc1cc(NS(=O)(=O)c2ccc3oc(=O)c4ncn(C)c4c3c2)ccc1Br`, the Potency is 11.2 µM (active).

`COc1c(Cl)cc(Cl)cc1C(=O)Nc1cccc2cccnc12`: the Potency result is “inactive”.

Regarding `COc1ccc2c(c1)c(=O)c(C(=O)c1ccccc1)cn2CC(=O)Nc1ccc2c(c1)OCCO2`, the Potency entry is “inactive”.

For the compound `O=C(CSc1oc(-c2ccco2)nc1S(=O)(=O)c1ccc(Cl)cc1)c1ccccc1`, the Potency entry was “inactive”.

As to `CC(C)c1ccc2c(c1)c(SC(C)(C)C)c(CC(C)(C)C(=O)O)n2Cc1ccc(Cl)cc1`, the Potency is 10 µM (active).

`OCCNc1nc(Nc2ccc(Cl)c(Cl)c2)nc2ccccc12`: the Potency is 12.6 µM (active).

Regarding `COc1ccc(-c2nc3sc(CCNC(=O)C(C)(C)C)c(C)n3n2)cc1`, the Potency result is “inactive”.

For the compound `O=C(Nc1ccc(-c2nc3cc(NC(=O)c4ccccc4Cl)ccc3o2)cc1)c1ccccc1Cl`, the Potency entry was “inactive”.

As to `COc1ccc(C(=O)Nc2ccc3nc(N4CCCCC4)cc(C)c3c2)cc1OC`, the Potency result was “inactive”.

On to `Cc1ccc(-c2nc(SCc3ccc(Br)cc3)n3[nH]c(=O)cc3n2)cc1`, for which the Potency was 5.01 µM (active).

On to `Cc1cccc(N2CCN(C(=O)c3ccc(Nc4nc5ccccc5n5nnnc45)cc3)CC2)c1C`, for which the Potency entry is “inactive”.

Consider `Cc1cccc(NC(=O)c2ccc(COc3ccccc3[N+](=O)[O-])o2)n1`, for which the Potency result is “inactive”.

For `CC1=C/C(=N\OS(=O)(=O)c2ccccc2)C=CC1=O`, the Potency was 12.6 µM (active).

As for `COc1cccc(CNC(=O)c2ccc3c(c2)sc2nc(-c4cccc(OC)c4)cn23)c1`, the Potency result was “inactive”.

With `Cc1ccc(S(=O)(=O)CCC(=O)OCc2ccccc2)cc1`, the Potency result is “inactive”.

For `Cc1ccc(N2C(=O)C3N=NN(CC(=O)N4N=C(c5cccc6ccccc56)CC4c4ccccc4)C3C2=O)cc1` (centres undefined), the Potency entry is “inactive”.

With `Cc1cccc(-c2nc3ccc(C(=O)NCCN4CCN(C)CC4)cc3nc2-c2cccc(C)c2)c1`, the Potency is 12.6 µM (active).

For `CCOc1ccc(-c2nonc2NC(=O)c2oc3ccc(C)cc3c2C)cc1OCC`, the Potency entry was “inactive”.

For the compound `Cc1ccc(-c2cn3c(n2)sc2cc(C(=O)NCc4cccs4)ccc23)c(C)c1`, the Potency entry was “inactive”.

For the compound `Cc1cccc(CS(=O)(=O)c2ncc(Cl)c(C(=O)Nc3ccc(F)cc3)n2)c1`, the Potency is 10 µM (active).

In the case of `COc1ccc(/C=C/c2noc(-c3ccccc3O)n2)cc1OC`, the Potency entry was “inactive”.

In the case of `COc1ccccc1-c1ccnc2[nH]n(-c3ccccc3)c(=O)c12`, the Potency result is “inactive”.

In the case of `O=C(CSc1nc(Nc2ccc(F)c(F)c2)c2ccccc2n1)c1ccc(Cl)cc1`, the Potency result is “inactive”.

For `O=C(Nc1cccc(-c2cccc(Cl)c2)c1)C1CCN(C2CCC2)CC1`, the Potency result was “inactive”.

On to `CN(C)c1ccc(/C=c2\[nH]c(=O)/c(=C/c3ccc(N(C)C)cc3)[nH]c2=O)cc1`, for which the Potency result is “inactive”.

With `CCCCNC(=O)C1CCCN(c2nnc(C)c3c(C)n(-c4ccc(Cl)cc4)nc23)C1` (centres undefined), the Potency entry is “inactive”.

In the case of `CCc1nnc(NS(=O)(=O)c2ccc(N=Cc3c(C)[nH]n(-c4ccc(C)cc4)c3=O)cc2)s1`, the Potency is 8.91 µM (active).

As for `COc1ccc(-c2onc(C)c2C)cc1S(=O)(=O)NCCc1ccccc1`, the Potency entry is “inactive”.

For the compound `COc1cccc(CNC(=O)c2ccc3c(c2)N(Cc2ccc(C(F)(F)F)cc2)C(=O)c2ccccc2S3)c1OC`, the Potency result was “inactive”.

In the case of `Cc1ccc(NS(=O)(=O)c2ccc(F)cc2)nc1`, the Potency entry is “inactive”.

Turning to `COc1cccc(CN(C)CC(O)COC(c2ccccc2)c2ccccc2C)c1` (centres undefined), the Potency entry was “inactive”.

On to `CCCS(=O)(=O)c1ncc(Cl)c(C(=O)Nc2scc(-c3ccccc3)c2C(=O)OCC)n1`, for which the Potency is 11.2 µM (active).

Consider `Cc1nn(Cc2ccc(F)cc2)c(C)c1NC(=O)c1cc(CC(C)C)on1`, for which the Potency result was “inactive”.

With `CC1(C)C=Cc2c(ccc(C(=O)/C=C/c3ccccc3)c2O)O1`, the Potency result was “inactive”.

Consider `COc1ccc(N(CC(=O)Nc2cc(OC)cc(OC)c2)S(=O)(=O)c2c(C)n[nH]c2C)cc1`, for which the Potency entry was “inactive”.

In the case of `O=C(c1ccco1)n1nc(-c2ccc(Cl)cc2)nc1NCc1ccccc1`, the Potency entry is “inactive”.

Consider `COc1ccc(-c2nc(CN3CCC(C(=O)NCc4ccccc4)CC3)c(C)o2)cc1OC`, for which the Potency result was “inactive”.

`Cc1nc2c(OCc3ccc(Cl)cc3)cccn2c1N(C)Cc1cccs1`: the Potency entry is “inactive”.

In the case of `Cc1ccc(C)c(S(=O)(=O)c2nnn3c2nc(N2CCOCC2)c2sccc23)c1`, the Potency result is “inactive”.

Consider `O=C(Nc1cc(C(F)(F)F)ccc1Cl)c1ccc2c(c1)CCN2S(=O)(=O)c1ccccc1`, for which the Potency result is “inactive”.

`Cc1ccc(-c2cnc(C3CC3)o2)cc1S(=O)(=O)Nc1cccc(C)c1C`: the Potency entry is “inactive”.

With `O=C(/C=C/c1ccccc1)Nc1cc(-c2nc3cc(Cl)ccc3o2)ccc1Cl`, the Potency entry is “inactive”.

Consider `Cc1c(Cl)cccc1NC(=O)CSc1ccc(-c2cccnc2)nn1`, for which the Potency result was “inactive”.

On to `Cc1ccc(C)c(S(=O)(=O)n2nc(C)c(S(=O)(=O)N3CCC(C)CC3)c2C)c1`, for which the Potency result was “inactive”.

For the compound `Cc1ccc(OCCn2c(CNc3ccccc3C)nc3ccccc32)cc1`, the Potency entry is “inactive”.

Regarding `Cc1ccccc1-c1nc2cc(NC(=O)c3cccc(OCCC(C)C)c3)ccc2o1`, the Potency result was “inactive”.

In the case of `COc1ccc(CCNC(=O)c2cc(=O)c3c(C)cc(C)cc3o2)cc1OC`, the Potency result was “inactive”.

`Cc1nnc2n1N=C(c1ccc3c(c1)NC(=O)CO3)CS2`: the Potency entry was “inactive”.

On to `COc1ccc(C(=O)Nc2cccc(C(=O)OCc3cc(=O)n4c5c(sc4n3)CCCC5)c2)cc1`, for which the Potency entry is “inactive”.

Turning to `O=C(NCCc1ccc(Cl)cc1)c1ccc2c(c1)N(Cc1ccc(F)cc1)C(=O)CS2`, the Potency result was “inactive”.

For `COc1ccc(Cn2ccc3nc(C)c(C(=O)Nc4ccc(C)c(F)c4)cc3c2=O)cc1`, the Potency entry is “inactive”.

Turning to `O=C1CCC[C@@H]2C[C@@]3(C[C@@H]4CCN1[C@H]24)Nc1ccccc1NC3=NCc1ccccc1`, the Potency result was “inactive”.

For `Cc1cc(F)ccc1NS(=O)(=O)c1ccc(-n2cccn2)cc1`, the Potency result was “inactive”.

Turning to `Brc1nc2ncnc(NCc3ccco3)c2[nH]1`, the Potency entry was “inactive”.

For the compound `CC(Nc1nc(C(F)(F)F)nc2ccccc12)c1cccs1` (centres undefined), the Potency is 22.4 µM (active).

As for `CCCn1c(NCc2ccc(N(CC)CC)cc2)nc2ccccc21`, the Potency result is “inactive”.

As to `CCOc1ccc(OCC)c(NC(=O)CN(c2ccc(C)cc2)S(=O)(=O)c2c(C)n[nH]c2C)c1`, the Potency was 12.6 µM (active).

Turning to `COCCn1c(SCC(=O)c2cc(C)ccc2C)nc2cc(C(=O)NC3CCCC3)ccc2c1=O`, the Potency result was “inactive”.

Values taken from PubChem BioAssay AID588856 (National Center for Advancing Translational Sciences (NCATS), 2011).
